Among all 2,400 compounds or so, fewer than 10 were called active. Another 1% or so got no clear call; they are omitted.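 The calls were made as follows: active = highest replicate activation at or above 34% and every replicate reaching that threshold; inconclusive = meets only one of the two criteria; inactive = meets neither criterion.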 A selection follows.
Target: Protein FosB (Mus musculus) (UniProt P13346)
Assay: activators of mouse delta FosB DNA binding, confirmation, biochemical, fluorescence polarization, TAMRA-CDK5 oligo, cherry-picked samples (AID 588690);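 also: higher polarization means more probe DNA bound by delta FosB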
Conditions: purified delta FosB, at 24.9 µM, active compounds read high, normalised: neutral wells 0, positive control 100

Chain of Protein FosB (Mus musculus) (P13346 whole entry, looked up): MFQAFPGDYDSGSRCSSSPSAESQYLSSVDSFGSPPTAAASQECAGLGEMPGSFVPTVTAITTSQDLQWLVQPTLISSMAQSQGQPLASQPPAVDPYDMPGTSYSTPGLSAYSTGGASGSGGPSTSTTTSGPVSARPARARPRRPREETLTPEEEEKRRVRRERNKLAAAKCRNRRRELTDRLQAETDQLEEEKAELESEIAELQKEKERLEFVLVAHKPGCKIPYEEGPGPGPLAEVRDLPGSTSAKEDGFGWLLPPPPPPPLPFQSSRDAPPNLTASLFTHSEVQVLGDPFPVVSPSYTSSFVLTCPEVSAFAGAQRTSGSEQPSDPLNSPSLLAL

Row | Compound | activation
1 | COC(=O)c1ccc(C23CC4(C2)[C@H](CN(Cc2cccnc2)[C@@H]4c2ccccc2)C3c2ccc(Cl)nc2)cc1 (some centres undefined) | -13.4% (inactive)
2 | COc1ccc(C(=O)Nc2c(N)nc(SCC(=O)Nc3ccc(C(C)=O)cc3)[nH]c2=O)cc1 | 5.95% (inactive)
3 | COc1ccc(NC(=O)CCC(=O)Nc2nnc(C3CCCCC3)s2)cc1 | 3.71% (inactive)
4 | COc1ccc(C(=O)n2nc(-c3ccc(Cl)cc3)nc2N)cc1OC | 0.58% (inactive)
5 | N#Cc1c(N)nc2c3c(sc(=N)c2c1N)NC(=O)CC3c1ccccc1Cl (centres undefined) | 3.21% (inactive)
6 | Cc1ccc(NC(=O)COc2ccc(/C=N\NC(=O)c3cccnc3)cc2)cc1C | 5.95% (inactive)
7 | CCOc1ccccc1NC(=O)Cn1nnc(C(=O)NCc2cccs2)c1N | 2.5% (inactive)
8 | CCOc1ccc2nc(N(CCN(C)C)C(=O)c3ccc4ccccc4c3)sc2c1 | -2.94% (inactive)
9 | COc1ccccc1CNC(=O)Cn1c(=O)oc2cc(Cl)ccc21 | 5.98% (inactive)
10 | O=C(Cc1ccc(-n2c(=O)c3sccc3n(Cc3ccc(F)cc3)c2=O)cc1)NCc1ccco1 | 7.21% (inactive)
11 | COc1ccc(/C=C/C(=O)Nc2ccc(C34CC5CC(CC(O)(C5)C3)C4)cc2)cc1OC | 5.41% (inactive)
12 | COc1ccc(Nc2nc(NCc3ccco3)nc(N/N=C/c3ccccc3Cl)n2)cc1 | 2.55% (inactive)
13 | Cc1ccc(-c2cc(C(=O)NCc3cn(C)nc3C)c3cc(Br)ccc3n2)cc1 | -0.3% (inactive)
14 | Cc1cccc(C(=O)Nc2ccccc2-c2nnn(CC(=O)Nc3ccc4c(c3)OCCO4)n2)c1 | -0.9% (inactive)
15 | COC(=O)c1scc(C)c1NC(=O)CSc1ccc(Cl)cc1 | 4.2% (inactive)
16 | CC[C@@H](C)[C@@H]1CN([C@@H](C)CN2CCC[C@H]2CN2C(N)=NC[C@H]2C(C)C)C(=N)N1CCc1ccc(Cl)c(Cl)c1 | -6.51% (inactive)
17 | Cc1ccccc1NC(=O)c1ccc(COc2ccc3c(C)cc(=O)oc3c2)cc1 | 1.47% (inactive)
18 | Cc1nnc(NC(=O)Nc2ccc(Cl)c(Cl)c2)s1 | 0.165% (inactive)
19 | NC(=O)NC(=O)CSc1nc2cc([N+](=O)[O-])ccc2n1-c1cccc(C(F)(F)F)c1 | 3.51% (inactive)
20 | O=C(Cn1cnc2c(nnn2Cc2ccc(F)cc2)c1=O)NCc1ccc2c(c1)OCO2 | 3.1% (inactive)
21 | O=C(Nc1ccccc1)c1ccc(NC(=O)c2cccs2)cc1 | 6.7% (inactive)
22 | COC(=O)c1nc2n(n1)C(c1ccc([N+](=O)[O-])cc1)C(C(=O)Nc1ccc(Cl)cc1)=C(C)N2 (centres undefined) | 2.9% (inactive)
23 | COc1ccc(/C=C/C(=O)Nc2c(C)nn(C)c2C)cc1COc1ccc(Br)cc1 | 5.31% (inactive)
24 | CCCOc1ccc(C(=O)C(CCC(CNCC)C(=O)c2ccc(OCCC)cc2)CNCC)cc1 (centres undefined) | 4.31% (inactive)
25 | COc1ccc(CC(=O)Nc2ccc(C(=O)NC(C)(C)C)cc2)cc1 | -6.76% (inactive)
26 | CC(=O)Nc1ccc(S(=O)(=O)NCC(=O)OCc2cc(=O)oc3ccc4ccccc4c23)cc1 | -1.24% (inactive)
27 | O=C(CN1C(=O)c2cccc3cccc1c23)Nc1ccccc1 | 5.42% (inactive)

Row | Compound | activation
28 | O=C(COc1coc(CN2CCN(c3ccccc3F)CC2)cc1=O)N1CCc2ccccc21 | -0.869% (inactive)
29 | CCOc1ccc(-n2c(SCC(=O)Nc3ccc(OC)cc3)nc3sc4c(c3c2=O)CCN(C)C4)cc1 | -0.551% (inactive)
30 | C#CCOCCOCCOCCNc1nc(N2CCN(C(=O)C(Cc3ccc(O)cc3)n3cc(C(N)CC(C)C)nn3)CC2)nc(N2CCN(C(=O)C(Cc3ccc(O)cc3)n3cc(C(N)C(C)CC)nn3)CC2)n1 (centres undefined) | 2.47% (inactive)
31 | CN(C)CCN(C(=O)CN1C(=O)c2ccccc2C1=O)c1nc2cc3c(cc2s1)OCCO3 | 0.813% (inactive)
32 | Cc1ccc(NC(=O)COc2ccc(/C=C3/NC(=O)NC3=O)cc2)cc1 | 2.85% (inactive)
33 | O=C(Nc1cccnc1Cl)c1cc(-c2ccccc2O)on1 | -0.741% (inactive)
34 | CCOC(=O)C1=C(O)/C(=C/c2ccc(OCC(=O)Nc3ccc(C)cc3)cc2)N=C1C | 3.13% (inactive)
35 | c1ccc(C[C@H]2CNCCN2CCC23CC4CC(CC(C4)C2)C3)cc1 | 2.28% (inactive)
36 | COc1ccc(CNC(=O)c2nnn(CC(=O)Nc3cc(C)cc(C)c3)c2N)cc1 | 3.37% (inactive)
37 | Cc1ccc(S(=O)(=O)N2CCC(Oc3ccc(-n4cnnn4)cc3)CC2)cc1 | -4.91% (inactive)
38 | Cn1cccc1/C=C1\SC(=O)N(CC(=O)Nc2ccc(F)cc2)C1=O | 0.105% (inactive)
39 | COc1ccc(/C=C/C(=O)OCC(=O)N2CCN(S(=O)(=O)c3ccc(C)cc3C)CC2)cc1OC | -0.0445% (inactive)
40 | O=C(Cn1nnc(-c2ccc3c(c2)OCO3)n1)NCc1ccco1 | -2.21% (inactive)
41 | Nc1nc(SCC(=O)Nc2cc(C(F)(F)F)ccc2Cl)[nH]c(=O)c1NC(=O)c1ccco1 | -8.35% (inactive)
42 | O=C(N/N=C/c1cccc(Br)c1)c1ccc(N2CCCC2=O)cc1 | 3.06% (inactive)
43 | Nc1ccc(C(=O)OCC(=O)NC2CCCc3ccccc32)cc1[N+](=O)[O-] (centres undefined) | 0.712% (inactive)
44 | COc1ccc(Br)cc1C(=O)NC(=S)Nc1cc(-c2nc3ccccc3[nH]2)ccc1C | -0.0125% (inactive)
45 | COc1cccc(OCc2cc(/C=N/NC(=O)c3nc(Cl)c(Cl)c(N)c3Cl)ccc2OC)c1 | 1.13% (inactive)
46 | Cc1cc(C)c2nc3nc(C)cc(C)c3c(N)c2c1 | 0.483% (inactive)
47 | O=C(Nc1ccccc1)Nc1nnc(COc2ccccc2F)s1 | -9.71% (inactive)
48 | Cc1ccc(OCC(=O)Nc2ccccc2C(=O)NC2CC2)cc1C | 1.23% (inactive)
49 | COc1ccc(-c2cc(=O)c3c(O)cc(O[C@@H]4O[C@H](CO[C@@H]5O[C@@H](C)[C@H](O)[C@@H](O)[C@H]5O)[C@@H](O)[C@H](O)[C@H]4O)cc3o2)cc1O | 0.468% (inactive)
50 | O=C(Nc1ccc(S(=O)(=O)N2CCc3ccccc3C2)cc1)c1ccccc1 | 6.54% (inactive)
51 | NC(N)=Nc1nc2ccc(Br)cc2c(=O)[nH]1 | -0.0365% (inactive)
52 | Cc1cc(NC(=O)Nc2c[nH]c(=O)[nH]c2=O)ccc1Br | 7.25% (inactive)
53 | CCN1CCN(c2cc3nc(C)n(Cc4ccccc4)c(=O)c3cc2NC(=O)c2ccccc2F)CC1 | 3.66% (inactive)
54 | C=CCn1c(=NC(=O)c2ccc(S(=O)(=O)N3CCCC3)cc2)sc2cc(NC(C)=O)ccc21 | 2.06% (inactive)

Row | Compound | activation
55 | CS(=O)(=O)c1ccc(-c2nnn(CC(=O)Nc3ccc4c(c3)OCCO4)n2)cc1 | 2.96% (inactive)
56 | CC(=O)Nc1ccc(NC(=O)COc2ccccc2C(=O)Nc2cccc(Cl)c2Cl)cc1 | -3.31% (inactive)
57 | Cn1c(=O)oc2cc(S(=O)(=O)N3CCC(C(=O)Nc4ccc(OC(F)(F)F)cc4)CC3)ccc21 | 3.32% (inactive)
58 | Cc1ccc(C(=O)NNC(=O)c2cc3cc4ccccc4nc3s2)cc1 | -0.255% (inactive)
59 | CN(CC(=O)Nc1ccc(Cl)cc1)C(=O)CNC(=O)c1ccc2ccccc2c1 | 6.82% (inactive)
60 | C#CCOCCOCCOCCNc1nc(N2CCN(C(=O)C([C@@H](C)O)n3cc([C@@H](N)CCCCN)nn3)CC2)nc(N2CCN(C(=O)[C@H](CCCCN)n3cc(CN)nn3)CC2)n1 (some centres undefined) | -0.353% (inactive)
61 | Cc1nn(Cc2ccc(Cl)cc2)c(Cl)c1/C=N/NC(=O)CNc1ccccc1F | 1.57% (inactive)
62 | Cc1ccc(C)c(NC(=O)C(OC(=O)c2ccc(C)s2)c2ccccc2)c1 (centres undefined) | -0.981% (inactive)
63 | Nc1nc(COC(=O)CCC(=O)c2ccc(Cl)cc2)nc(Nc2ccccc2)n1 | 0.207% (inactive)
64 | COc1ccc(Cn2c(=S)[nH]c3cc(C(=O)N4CCCCC4)ccc3c2=O)cc1 | -2.01% (inactive)
65 | COc1ccc(-c2cc(=O)oc3cc(OC(C)C(=O)Nc4ccc(CN5CCOCC5)cc4)ccc23)cc1 (centres undefined) | 0.361% (inactive)
66 | Cc1cc(NC(=O)CSc2nc3cc(Cl)ccc3c(=O)n2Cc2ccco2)no1 | 3.74% (inactive)
67 | O=C(Nc1nc(-c2ccc(-c3ccccc3)cc2)cs1)c1cnccn1 | 5.91% (inactive)
68 | O=C(Cn1nnc(-c2ccccc2)n1)NCc1ccc2c(c1)OCO2 | 5.36% (inactive)
69 | Cc1sc2ncnc(N3CCC(C(=O)Nc4nc5ccc(Cl)cc5s4)CC3)c2c1C | 5.08% (inactive)
70 | CC(Sc1nc(-c2ccccc2)cc(C(F)(F)F)n1)C(=O)Nc1ccc2c(c1)OCO2 (centres undefined) | 0.405% (inactive)
71 | COc1ccc2nc(/N=C(\N)NC(=O)Nc3ccccc3)nc(C)c2c1 | -5.43% (inactive)
72 | COc1ccc(-n2c(SCC(=O)Nc3sc4c(c3C#N)CCCC4)nnc2-c2ccc(O)cc2)cc1 | 2.22% (inactive)
73 | O=C(Cc1nc2ccccc2[nH]c1=O)c1ccc(Cl)cc1 | 3.64% (inactive)
74 | CCCCNC(=O)C(C)N(CCN(C)C)C(=O)CCCCCN1C(=O)NC(c2ccc(Cl)cc2)C(C(=O)OCc2ccccc2)=C1C (centres undefined) | 3.97% (inactive)
75 | O=C(/C=C/c1ccc(F)cc1)NCCNC(=O)/C=C/c1ccc(F)cc1 | 5% (inactive)
76 | COc1cccc(CNC(=O)c2nnn(CC(=O)Nc3cc(C)ccc3C)c2N)c1 | 0.657% (inactive)
77 | CC(=O)Nc1ccc(NC(=O)C(NS(=O)(=O)c2ccc3c(c2)OCCO3)C(C)C)cc1 (centres undefined) | 2.35% (inactive)
78 | COc1ccc(NS(=O)(=O)c2ccc(NC(=O)c3ccc(N(C)S(C)(=O)=O)cc3)cc2)cc1 | -1.03% (inactive)
79 | O=C(Nc1ccc2ccccc2c1)/C(=C/c1cccc(Br)c1)NC(=O)c1ccco1 | 5.71% (inactive)

Source: PubChem BioAssay AID588690 (Broad Institute, 2011)
